Compound activity: PubChem, several laboratories
Rows were chosen to be rich in hits. Some 0.76% of all compounds tested hit in one or more screens of this group.
UGM FP inh – blocks M. tuberculosis UGM enzyme. 320,000 compounds, 0.06% hits. purified UGM, fluorescence polarization probe displacement. inhibition, % at 10 µM; in the data active = inhibition above about 10%, passing the limit was not always enough; inconclusive = no clear call, values can overlap the other calls
Rv3671c protease – Rv3671c (M. tuberculosis) protease inhibition | P9WHR9 | inhibition, % at 5.96 µM | 320,000 compounds, 0.048% hits; in the data active = inhibition above about 38%;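 also: extracellular domain of Rv3671c used as enzyme; 0% = enzyme with DMSO and 100% = no enzyme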
Target sequence (P9WHR9 whole entry, looked up, the tested form may be a part): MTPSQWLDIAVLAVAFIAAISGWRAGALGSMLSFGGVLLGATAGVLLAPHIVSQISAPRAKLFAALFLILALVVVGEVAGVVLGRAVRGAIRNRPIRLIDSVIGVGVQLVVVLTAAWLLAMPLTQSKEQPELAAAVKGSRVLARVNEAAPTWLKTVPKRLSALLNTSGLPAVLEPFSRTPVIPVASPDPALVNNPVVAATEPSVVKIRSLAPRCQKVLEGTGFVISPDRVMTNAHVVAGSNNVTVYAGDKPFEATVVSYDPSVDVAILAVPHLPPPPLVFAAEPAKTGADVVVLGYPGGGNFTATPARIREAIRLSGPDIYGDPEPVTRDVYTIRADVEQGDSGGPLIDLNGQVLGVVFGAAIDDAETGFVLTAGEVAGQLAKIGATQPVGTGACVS
PrP 5UTR inh – suppresses PrP 5' UTR mRNA reporter expression; cell-based PrP 5' UTR mRNA reporter, plate reader; inhibition, % (test concentration not listed); 340,000 compounds, 0.35% hits; in the data active = inhibition above about 52%; also: 0 = median of the neutral control wells
Mtb betalactam – beta-lactam sensitization of Mtb H37Rv; M. tuberculosis H37Rv growth with meropenem, percent inhibition; AID 434955; inhibition, % at 25 µM; 330,000 compounds, 0.27% hits; call rule not given here;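 also: growth measured after seven days incubation then overnight dye step; 0% = bacteria only wells and 100% = bacteria with antibiotic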
BH1578 lux ind – quorum light induction in luxS cqsA deficient V. cholerae; V. cholerae BH1578 lux reporter, luminescence, 6 h; activation, % at 18.7 µM; 350,000 compounds, 0.16% hits; in the data active = activation mostly above about 9.7%, no sharp cut-off; inconclusive = no clear call, values can overlap the other calls; inactive = mostly below about 3.7%
FadD28 FP inh – blocks FadD28 binding to the bisubstrate probe. AID 588549. inhibition, % at 12.5 µM. 360,000 compounds, 0.22% hits. fluorescence polarization; in the data active = inhibition above about 8.5%, passing the limit was not always enough; inconclusive = no clear call, values can overlap the other calls
* hit, by the source's call; i = inactive; u = inconclusive; x = no result shown; + = active, no number.

SMILES	UGM FP inh	Rv3671c protease	PrP 5UTR inh	Mtb betalactam	BH1578 lux ind	FadD28 FP inh
CC(C)Cn1c(S(=O)(=O)O)nc2ccccc21	2.5	-16.5	-0.1	6.1	i	-1.9
Cc1csc(CNc2ncnc3ccc(-c4cccnc4)cc23)c1	-0.8	-4.5	-5.9	10.2	-1.3	-10.5
CC1=CC(=C2C(=O)NC(=S)NC2=O)C=C(C(F)(F)F)N1Cc1ccccc1	3.0	0.1	14.2	24.8	266.6*	-1.8
COC(=O)Cc1[nH]n(-c2nc3ccccc3s2)c(=O)c1C(C)=O	-1.2	4.3	-1.1	0.3	+	1.9
CCC(CC)NC(=O)c1ccc2c(c1)OCCO2	0.4	1.4	-29.4	2.5	25.0*	-0.3
O=C1CC(=O)N(Cc2ccco2)C(=S)N1	-5.7	-36.4	-17.1	-3.2	-0.6	29.0*
Nc1c(C(=O)NC2CC2)sc2nc3c(c(-c4ccco4)c12)CC/C3=C/c1ccco1	-1.9	11.0	-1.3	0.1	-0.3	18.1*
COc1ccc(CNC(=O)C2CCN(C(=O)[C@@H](CC(C)C)NC(=O)OC(C)(C)C)CC2)cc1	x	x	-2.4	x	16.7*	-1.5
CC(=O)c1sc(NC(=O)CS(=O)(=O)c2ccc(F)cc2)nc1C	1.1	-5.7	-4.9	-6.2	28.0*	-2.5
O=C(Nc1nccs1)c1ccc(-c2ccc([N+](=O)[O-])cc2)o1	20.0*	0.9	-62.1	-5.0	-0.4	0.0
COc1ccc(CNC(=O)c2c(O)c3cc(OC)c(OC)cc3[nH]c2=O)cc1OC	-0.5	x	-12.2	6.3	i	-1.6
COc1ccc(NC(=O)CSc2ccc([N+](=O)[O-])cc2)cc1S(=O)(=O)N1CCOCC1	x	-0.4	-14.5	-3.6	2.5	12.1*
COC(=O)c1cc(S(=O)(=O)NC2CCCCC2)cn1C	0.4	0.9	-7.0	0.3	-0.2	-1.0
COc1ccc(C(=O)N/N=C(\N)c2cc3ccccc3oc2=O)cc1	2.5	2.1	-18.1	3.3	-0.4	-2.4
CCNC(=O)C12CCC(C)(c3nc4cc(C)c(C)cc4nc31)C2(C)C (stereo not drawn)	-0.2	-6.2	-11.9	1.9	-0.4	-2.1
O=C1OCC(c2ccccc2)=C1c1ccc(S(=O)(=O)N2CCOCC2)s1	-2.1	0.4	-5.4	2.8	16.7*	-2.5
CCCC(C)NC(=O)Cc1ccccc1 (stereo not drawn)	-3.7	8.2	-19.3	-8.1	-0.3	-0.9
CCSC(=O)CCCCCCCCCCCO	1.0	-2.3	-1.3	94.9	4.3	18.5*
CCOc1ccc(/C=N/NC(=O)c2[nH]c3ccc(C)cc3c2C)cc1	-1.0	x	-13.4	3.9	-0.8	-1.9
CC(C)(C)C1CCc2c(sc(NC(=O)CSc3ncn[nH]3)c2C#N)C1 (stereo not drawn)	1.9	-16.6	3.3	-9.1	i	-2.8
O=C(O)c1cc(O)c2c(c1)[C@@H]([C@H]1c3cc(C(=O)O)cc(O)c3C(=O)c3c(O[C@@H]4O[C@H](CO)[C@@H](O)[C@H](O)[C@H]4O)cccc31)c1cccc(OC3O[C@H](CO)[C@@H](O)[C@H](O)[C@H]3O)c1C2=O (stereo partly drawn)	-1.3	75.3*	-24.3	8.4	-0.7	13.7*
CC(=O)c1c(CC(=O)O)[nH]n(-c2nc3ccccc3s2)c1=O	0.9	3.4	x	13.3	-3.3	-0.2
COc1ccc(NC(=O)c2cc([N+](=O)[O-])ccc2O)cc1	-0.4	5.0	86.8*	-4.3	i	2.1
N#CC1=C(N)Oc2ccc3ccc(O)cc3c2C1c1ccsc1 (stereo not drawn)	x	x	-26.4	x	i	15.4*
O=C(NCc1ccc(OC(F)(F)F)cc1)c1cccc2c1C(=O)c1ccc(N3CCCCC3)cc1S2(=O)=O	19.9*	-9.0	-19.7	7.3	-4.5	4.6
SMILES	UGM FP inh	Rv3671c protease	PrP 5UTR inh	Mtb betalactam	BH1578 lux ind	FadD28 FP inh
Cc1cccc(N(C)S(=O)(=O)c2ccc(-c3cnc(C4CC4)o3)cc2)c1	0.3	-8.7	58.7*	4.4	i	-2.8
CN(C)/C=C(\C(=O)c1ccc(F)cc1F)c1nnnn1-c1ccccc1	0.4	9.4	-2.9	1.0	-0.3	-0.4
O=C(O)CCN1C(=O)/C(=C\c2ccncc2)SC1=S	-1.2	-2.3	-19.8	40.5	i	-1.4
c1ccc(C2=NNC(=NCc3ccc4c(c3)OCO4)SC2)cc1	2.8	0.4	1.1	-5.0	i	-0.6
Cc1cccc(-c2cnc(C(O)c3ccc(Cl)cc3C)[nH]2)c1 (stereo not drawn)	x	x	x	x	-0.2	-2.9
COc1ccc(C(=O)c2sc3nc(-c4ccccc4)ccc3c2N)cc1	1.1	-3.6	-14.5	44.9	0.4	0.5
Cn1nc(-c2ccccn2)nc2c(=O)n(C)c(=O)nc1-2	-1.2	-193.9	26.1	99.4	i	1.5
O=C(COC(=O)C1(c2ccccc2F)CCCC1)NCc1cccs1	0.2	-0.2	-9.0	5.3	-0.5	0.4
COc1ccc(OC)c(-c2nc(C(=O)NC3CCN(Cc4ccccc4)CC3)cc3c2[nH]c2ccccc23)c1	-2.7	-24.2	10.1	-7.7	-0.7	-3.5
COc1ccc(C(C)NC(=O)C2CCCC2)cc1OC (stereo not drawn)	2.4	1.8	-27.7	-9.9	-0.2	-2.6
C/C(=N\Nc1ccc(C(=O)O)cc1)c1ccc2c(c1)Nc1ccccc1S2	2.3	4.8	-20.4	69.5	i	19.8*
COc1cc2cc(C)c(SCC(=O)N3CCOCC3)nc2cc1OC	-1.4	-4.5	-14.0	-3.4	-0.8	-0.4
CN=c1scc(-c2ccco2)n1/N=C/c1ccc(O)c(O)c1	x	x	-40.5	x	i	11.3*
O=[N+]([O-])c1ccc(/C=N/n2cnc3ccccc32)s1	11.3*	-10.2	-22.3	99.8	-0.4	-0.5
COc1ccc(NS(=O)(=O)c2ccc3c(c2)[C@H]2C=CC[C@H]2[C@@H](c2ccc(C(=O)O)cc2)N3)cc1	0.8	25.3	-14.8	-2.1	i	32.2*
Cc1ccc(N(CC(=O)NC2CCCCC2)C(=O)CNC(=O)c2ccco2)cc1F	-4.3	0.8	-16.1	2.0	-0.9	-3.2
Cc1cccc(N2C(=O)NC(=O)/C(=C/c3cc4c(cc3[N+](=O)[O-])OCO4)C2=O)c1	11.2*	6.0	-60.3	12.9	i	5.1
Cc1c(N2C(=O)c3ccccc3C2=O)c(=O)n(-c2ccccc2)n1C	-3.0	10.6	-10.7	-14.1	16.7*	-0.9
CC(C)(C)c1ccc(C(=O)Nc2ccc(Cl)cc2)cc1	0.5	-6.0	-147.0	4.6	-0.2	-2.8
Cc1ccc([N+](=O)[O-])cc1-c1ccc(/C=C(\C#N)c2[nH]nc(N)c2C#N)o1	0.1	-27.6	-38.5	3.1	i	9.4*
Cc1ccc(NC(=O)Nn2cnnc2)cc1Cl	0.8	4.9	-12.1	2.7	-0.2	-2.0
N#CC(C#N)=C(N)/C(C#N)=C/c1cc(O)c(O)c(O)c1	-0.8	4.0	-13.4	3.8	-0.3	12.7*
CC1=NN(C(=O)COc2ccc(C)c(C)c2)C(O)(c2ccccc2)C1 (stereo not drawn)	2.4	2.8	1.1	2.5	-2.1	-2.9
CCc1ccc(C(=O)CN2C(=O)NC3(CCOc4ccccc43)C2=O)s1 (stereo not drawn)	2.2	1.8	-33.9	-3.8	i	1.2
